Test results published in PubChem BioAssay (NCI).
Compounds without any hit were thinned out: in the full panel of roughly 83,000, 20% have a hit.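 Single-concentration screen, 48 h exposure, 96-well plates. Endpoint: percent growth. Below 10 = active.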 Values without a mark were called inactive. Calls of active or inactive are those of the source.

Key:
Experiment in all cases: NCI-60 one-dose screen, 48 h (100 = growth as untreated, 0 = no growth, -100 = all killed)
Conditions in all cases: 10 µM unless noted
NCI-H23 lung = system: NCI-H23 lung
NCI-H226 lung = system: NCI-H226 lung
NCI-H322M lung = system: NCI-H322M lung
HOP-62 NSCLC = system: HOP-62 NSCLC
NCI-H460 lung = system: NCI-H460 lung
HOP-92 NSCLC = system: HOP-92 NSCLC
A549/ATCC NSCLC = system: A549/ATCC NSCLC
786-0 renal = system: 786-0 renal
COLO 205 colon = system: COLO 205 colon
DU-145 prostate = system: DU-145 prostate
MALME-3M melanoma = system: MALME-3M melanoma
MDA-MB-231 breast = system: MDA-MB-231 breast
RXF 393 renal = system: RXF 393 renal
SF-268 CNS = system: SF-268 CNS
SF-295 CNS = system: SF-295 CNS
SF-539 CNS = system: SF-539 CNS
M14 melanoma = system: M14 melanoma
K-562 leukemia = system: K-562 leukemia
UACC-257 melanoma = system: UACC-257 melanoma

Structure (SMILES)	growth (NCI-H23 lung)	growth (NCI-H226 lung)	growth (NCI-H322M lung)	growth (HOP-62 NSCLC)	growth (NCI-H460 lung)	growth (HOP-92 NSCLC)	growth (A549/ATCC NSCLC)	growth (786-0 renal)	growth (COLO 205 colon)	growth (DU-145 prostate)	growth (MALME-3M melanoma)	growth (MDA-MB-231 breast)	growth (RXF 393 renal)	growth (SF-268 CNS)	growth (SF-295 CNS)	growth (SF-539 CNS)	growth (M14 melanoma)	growth (K-562 leukemia)	growth (UACC-257 melanoma)
COc1ccc(-c2c3c(N)nc(-c4ccncc4)nc3nc3c2c(C)nn3-c2ccccc2)cc1	59.9%	74%	74.3%	62.6%	23.4%	51.4%	30.8%	72.6%	38.6%	82%	76%	67.6%	69.4%	54%	58.7%	-40% (active)	69.1%		
O=C1Nc2ccc(C(=O)O)c(O)c2C1=O	107%	104%	105%	97.4%	105%	97.3%	96.9%	109%	104%	111%		113%	116%	104%	108%	94.4%	107%	107%	117%
Fc1ccc(-c2nn3c(-c4cc(C(F)(F)F)cc(C(F)(F)F)c4)nnc3s2)cc1	45.5%	6.11% (active)	56.3%	-11.5% (active)	4.16% (active)	-20.5% (active)	33.3%		73.1%	87.1%	43.8%	39.5%		37.3%	38.4%	39.7%	64.6%	68.8%	76.7%
COc1cc(/C=C/c2cc(/C=C/c3ccc(O)c(OC)c3)n(C(=O)Cc3ccccc3)n2)ccc1O	1.94% (active)	13.7%	9.62% (active)	2.82% (active)	4.69% (active)	-0.112% (active)		10.2%	-64.3% (active)	17.3%	-0.485% (active)	15.2%	-42.6% (active)	9.64% (active)	8.28% (active)	-23.1% (active)	0.243% (active)	1.69% (active)	-5.67% (active)
N/C(=N\c1nc2ccccc2s1)NC(=O)Nc1ccccc1Cl	34.9%	35.3%	45%	28.6%	12.7%		21.6%	36.6%	-44.4% (active)	21.8%	63.3%	42.1%	-13.9% (active)	60.9%	9.08% (active)	-14.2% (active)	13.4%	6.5% (active)	62.3%
O=C(/C=C(\Nc1ccccc1)c1ccccc1)c1cn(-c2ccc([N+](=O)[O-])cc2)nn1	91.4%	95.3%	82.8%	101%	91%	95%		92.1%	97.2%	125%	103%	103%		98.3%	73.3%	94.9%	97.6%	73.8%	42.4%
COc1cc(NC(C)CCCN)c2nc(C)ccc2c1Oc1ccc(F)cc1 (stereo not drawn)	84.8%	84.9%	37.4%	85.8%	73.8%	50.3%		65.9%	-45.1% (active)	99.9%	71.7%	61.5%	69.3%	80.7%		87.5%	62.3%	35.9%	65.7%
CC(NC(N)=S)c1ccccc1 (stereo not drawn)	110%	101%	97.8%	85.6%	101%	106%		98%	107%	115%	105%	91.9%	98%	106%	101%	96.1%	104%	94.6%	
Nc1ccc2c(c1)Cc1cc(Cl)c(Cl)cc1-2	68.1%	92.3%	60.5%	86.5%	52.6%	67.8%		59.7%	85.1%	59.9%		52.5%	50.7%	74%	50.1%	74.2%	-9.59% (active)	67.4%	77%
COc1ccc(/C=C2\CCc3ccccc3C2=O)cc1	90.3%	103%	98.1%	85.8%	102%	84.2%		91.5%	106%	98.2%	86.1%	87.3%	103%	100%	32.5%	105%	99.2%	20.7%	
